The text below walks through data of PubChem BioAssay AID2289 (National Center for Advancing Translational Sciences (NCATS), 2010).

The structures appear in SMILES notation. In all, about 340,000 compounds went through this assay and about 3,300 (0.97%) were called active. Another 9% or so got no clear call; they are omitted. Calls come from the whole dose curve; as a rule, active = well fitted inhibition curve with a large enough effect; inconclusive = small, poorly fitted or top-dose-only effect, or effect the other way; inactive = flat fitted curve, though single readings scatter. Some of the results follow.
Potency is the fitted concentration of half-maximal effect.

This assay is described as follows: qHTS Assay for Modulators of miRNAs and/or Inhibitors of miR-21. Note: nearly all actives have a fitted effect of over 55% in size. The note with it: HeLa miR-21-FLuc reporter, luciferase luminescence, 48 h; actives lower the signal. The gist of the method:
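Compounds were titrated across several concentrations (up to approximately 40 uM) and incubated 48 hours with HeLa miR-21-FLuc reporter cells (miR-21 target sequence downstream of FLuc, endogenous miR-21). Readout was firefly luciferase luminescence after lytic detection reagent.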
For the compound `CC(C)COc1ccc(C(=O)Nc2ccccc2[N+](=O)[O-])cc1`, the Potency was 8.26 µM (active).

With `Cc1ccc(NC(=O)c2ccc(C(C)(C)C)cc2)cc1[N+](=O)[O-]`, the Potency was 5.21 µM (active). The value for `Cc1cc(NC(=O)c2ccccc2[N+](=O)[O-])ccc1Br` was 7.36 µM (active). Then `Cc1ccc(NC(=O)C2C3CCCCC32)cc1[N+](=O)[O-]` (configuration not stated), with 13.1 µM (active); and `CC(C)(C)c1ccc(C(=O)Nc2ccc([N+](=O)[O-])cn2)cc1`, with 0.464 µM (active); and `CC(C)(C)c1cc(NC(=O)c2cccc([N+](=O)[O-])c2)no1`, with 1.47 µM (active). The value for `O=C(Nc1ccccn1)c1cc2cc([N+](=O)[O-])ccc2s1` was 0.826 µM (active).

Turning to `CC(C)(C)c1ccc(NC(=O)c2ccccc2)c([N+](=O)[O-])c1`, the Potency is 0.736 µM (active). Then `Clc1ccc(-c2noc(CN3CCOCC3)n2)cc1`, with 16.5 µM (active); and `c1ccc(OCCOc2cccc3cccnc23)cc1`, with 13.1 µM (active); and `O=[N+]([O-])c1ccccc1OCCCOc1cccc2cccnc12`, with 5.21 µM (active). Then `COc1cccc(OC)c1OCCCOc1cccc2cccnc12`, with 7.36 µM (active).

For `Brc1ccccc1OCCOc1cccc2cccnc12`, the Potency is 11.7 µM (active). Then `CC(C)Sc1nc(SCC(=O)O)c2c3c(sc2n1)COC(C)(C)C3`, with 9.27 µM (active).

For `COCCCNC(=O)C1CCN(C(=O)c2oc3cc4sc(N(C)C)nc4cc3c2C)CC1`, the Potency is 14.7 µM (active). The value for `Cc1ccc(C)c(NC(=S)c2ccc3ccccc3n2)c1` was 1.65 µM (active); that for `Cc1ccccc1NC(=S)c1ccc2ccccc2n1` was 7.36 µM (active); that for `N/C(=N\OC(=O)COc1ccc2ccccc2c1Br)c1ccncc1` was 16.5 µM (active). Regarding `N/C(=N\OC(=O)COc1ccc2ccccc2c1Br)c1ccccn1`, the Potency is 7.36 µM (active). The value for `CCOC(=O)c1c(NC(=O)CN2CCN(C)CC2)sc(C(=O)Nc2ccccc2)c1C` was 18.5 µM (active); that for `COc1cc(/C=N/NS(=O)(=O)c2ccc3ccccc3c2)ccc1OCc1ccc(C(=O)O)cc1` was 0.414 µM (active). The value for `COc1cc(/C=N/NS(=O)(=O)c2ccc(C)cc2)ccc1OCc1cccc(C(=O)O)c1` was 0.464 µM (active). The value for `Cc1cc(SCC(=O)Nc2nsc(-c3ccc(C(C)(C)C)cc3)n2)nc2ccccc12` was 2.33 µM (active); that for `CC(C)(C)C(=O)Nc1nnc(CCc2ccccc2)s1` was 2.93 µM (active); that for `Clc1ccc2nc(N3CCN(c4ccccc4)CC3)sc2c1` was 0.464 µM (active).

For the compound `COc1ccc(NC(=S)NC(=O)c2ccc(Br)o2)cc1`, the Potency is 3.29 µM (active). As for `Cc1cc(Cl)c2oc(C(=O)N(C)C(C)c3ccccn3)c(C)c2c1` (configuration not stated), the Potency was 14.7 µM (active). Then `Cc1ccc2c(c1)c1ncnc(N3CCC4(CC3)OCCO4)c1n2C`, with 7.36 µM (active); and `CCCCOC(=O)Nc1ccc(C(C)C)cc1`, with 11.7 µM (active); and `Cc1nn2c(N)c(C#N)cnc2c1-c1ccccc1`, with 16.5 µM (active). The value for `O=C(Nc1nc2ccc(F)cc2s1)c1ccccn1` was 0.104 µM (active); that for `Cc1nnc(SCc2nc(N)nc(Nc3ccccc3)n2)s1` was 11.7 µM (active). Then `CCOc1ccc(/C=N/N(C)c2ccccc2)cc1OC`, with 4.65 µM (active); and `COc1cc2ccccc2cc1C(=O)Nc1ccccc1Cl`, with 1.85 µM (active); and `Cc1ccc(OCCn2c(=O)n(C)c3ccccc32)cc1`, with 7.36 µM (active). On to `Cn1c(N)c(C(=O)/C=C/c2ccccc2)c(=O)[nH]c1=O`, for which the Potency was 5.85 µM (active).

Turning to `Cc1nc(COC(=O)c2c(C)nn(-c3ccccc3)c2C)cs1`, the Potency was 16.5 µM (active). Turning to `COCCNC(=O)c1ccc2c(Cl)c3c(nc2c1)CCC3`, the Potency is 5.85 µM (active). Then `O=C(CSc1nnc(-c2ccccn2)o1)Nc1cccc(Cl)c1`, with 1.85 µM (active).

As to `O=C(N/N=C/C(Cl)=C\c1ccccc1)c1cccs1`, the Potency was 1.85 µM (active). For the compound `COc1ccc2c(c1)OC/C(=C/c1cccs1)C2=O`, the Potency was 5.85 µM (active). The value for `Cc1cc(C(=O)Nc2ccc3ccccc3c2)oc1C` was 0.293 µM (active); that for `CCOC(=O)C1=NN(c2ccc(Cl)cc2)C(=O)C1` was 6.56 µM (active). `COc1ccc2cc3cc(C(=O)N4CCCC(C)C4)oc3nc2c1` (configuration not stated): the Potency is 1.04 µM (active).

For the compound `NC(=O)c1sc2nc(-c3ccccc3)ccc2c1N`, the Potency was 1.85 µM (active). Then `C=COC(=O)CSc1nc(-c2cccs2)ccc1C#N`, with 0.927 µM (active); and `CCOC(=O)Cc1ccc2sc(-c3ccccc3)nc2c1`, with 1.17 µM (active); and `Clc1ccccc1-c1nnc(COc2ccccc2)o1`, with 5.85 µM (active). In the case of `O=C(N/N=C\c1ccco1)Nc1cccc(Cl)c1`, the Potency was 1.85 µM (active). With `N/C(Cc1cccs1)=N\OC(=O)COc1ccccc1Cl`, the Potency was 14.7 µM (active). Take `N/C(=N\OC(=O)Cc1cccs1)c1ccc(Br)cc1`: the Potency is 16.5 µM (active).

Take `COCCn1c(C(F)(F)F)ccc(NC(=O)c2ccccc2)c1=O`: the Potency was 1.85 µM (active). The value for `Cc1cc(Cl)c2oc(C(=O)N(C)CC3CCOCC3)c(C)c2c1` was 14.7 µM (active); that for `CCN(CC)N=Nc1[nH]nc2nc(C)cc(C)c12` was 16.5 µM (active).

As to `Cc1ccc(C(=O)/C=C/c2ccc3c(c2)OCCO3)c(O)c1`, the Potency is 18.5 µM (active). Consider `O=C(NC1CCCC1)c1cc(-c2ccc(F)cc2)on1`, for which the Potency is 1.85 µM (active). On to `N=c1nc(N)nc2n1NC(c1ccc(F)cc1)=CS2`, for which the Potency was 16.5 µM (active). Then `CC1CCN(c2nc3ccc(C(=O)NCCCN4CCCCC4)cc3s2)CC1`, with 0.0927 µM (active); and `CC(=O)c1sc(NC(=O)c2ccc(C(C)(C)C)cc2)nc1C`, with 0.826 µM (active); and `CC(C)Sc1nc(N)nc(-c2cccs2)c1C#N`, with 2.93 µM (active).

On to `O=C(CC12CCC(CC1)C2)NCc1ccc2c(c1)OCO2`, for which the Potency is 16.5 µM (active). Then `CC1Oc2ccccc2N(CC(=O)NCc2ccccc2)C1=O` (configuration not stated), with 9.27 µM (active); and `Cc1cccc(C(=O)Nc2ccc3c(c2)ncn3C)c1`, with 1.47 µM (active); and `Cc1ccc(O)c(-c2cc(C(=O)Nc3cccnc3)[nH]n2)c1`, with 2.61 µM (active). The value for `Cc1ccc2nc(Cl)c(/C=C/C(=O)c3ccco3)cc2c1` was 14.7 µM (active).

In the case of `COc1ccc(/C=N/Nc2ccccn2)cc1O`, the Potency was 7.36 µM (active). The value for `N#Cc1ccccc1CSc1nnc(-c2ccc(Br)cc2)o1` was 0.414 µM (active); that for `CCc1ccc(C(=O)CCC2CCCCC2=O)cc1` (configuration not stated) was 16.5 µM (active); that for `CN1N=C(C(=O)N2CCc3c([nH]c4ccccc34)C2c2ccccc2Cl)CCC1=O` (configuration not stated) was 10.4 µM (active). The value for `COc1cc(OC)c2c(=O)cc(-c3ccccc3)oc2c1` was 6.56 µM (active).

`c1ccc(-c2nnc(-c3ccccc3)o2)cc1`: the Potency is 1.31 µM (active). Then `O=C(COc1ccc(Cl)cc1Cl)NCc1ccco1`, with 16.5 µM (active). The value for `Cc1cc(NC(=O)CSc2nc3c(cc2C#N)CCCC3)no1` was 1.47 µM (active).

For the compound `N#CC1CC(c2ccccc2)=NN1c1ccccc1[N+](=O)[O-]` (configuration not stated), the Potency was 5.85 µM (active). Then `CN(Cc1ccsc1)C(=O)CCc1nnc(CCCc2ccccc2)o1`, with 11.7 µM (active). The value for `COc1ccc(Nc2oc(-c3ccc(OC)cc3)nc2C#N)cc1` was 2.93 µM (active); that for `Cc1cccc2cc(/C=N/Nc3ccc(C(=O)O)cc3)c(Cl)nc12` was 0.521 µM (active); that for `C/C(=C\C(=O)c1ccccc1)Nc1cccc(O)c1` was 4.65 µM (active). The value for `Cn1c(=O)n(C)c2cc(NS(=O)(=O)c3ccc(F)cc3)c(NCc3ccccc3)cc21` was 9.27 µM (active); that for `COCc1ccc(C(=O)N(C)CC2CCCN(CCc3ccc(OC)cc3)C2)o1` (configuration not stated) was 11.7 µM (active); that for `O=C(COc1ccc2ccccc2c1Br)NC(=S)Nc1cccc(CO)c1` was 20.7 µM (active). On to `COc1cc(C2NC(=O)c3c(sc4c3CCN(C)C4)N2)ccc1OC(=O)c1ccccc1` (configuration not stated), for which the Potency was 13.1 µM (active). The value for `Cc1ccc2oc(C(=O)N(C)Cc3ccon3)c(C)c2c1` was 4.14 µM (active).

Take `Cc1cc(Cl)c2oc(C(=O)N(C)C3CCOC3)c(C)c2c1` (configuration not stated): the Potency was 14.7 µM (active). Then `CN(C)c1ncnc2sc(-c3ccccc3)cc12`, with 14.7 µM (active); and `O=C(Nc1cccc(O)c1)c1c(O)c2ccccc2[nH]c1=O`, with 1.47 µM (active). The value for `COc1cccc(NC(=O)C(=O)NCCc2ccc(F)cc2)c1` was 11.7 µM (active).

For the compound `CCOc1ccc(NC(=O)c2csc3c2CCCC3)cc1`, the Potency is 2.07 µM (active). Then `Cc1[nH]c2ccccc2c1C(=O)CSC(=S)N1CCCCC1`, with 3.29 µM (active); and `CCOC(=O)c1ccc(Nc2cnc3ccccc3n2)cc1`, with 1.47 µM (active). Take `O=C(NC(=S)Nc1ccccc1C(=O)O)c1ccc(-c2ccc(Br)cc2)o1`: the Potency is 11.7 µM (active). Regarding `CCc1ccc(OCC(=O)O/N=C(\N)c2ccncc2)c(Br)c1`, the Potency is 4.65 µM (active).

For `COc1ccc(-c2coc3cc(O)ccc3c2=O)cc1OC`, the Potency is 13.1 µM (active). The value for `Cc1ccc(/C=N/n2c(C)nc3ccccc3c2=O)s1` was 6.56 µM (active); that for `N#Cc1c(NC(=O)C2CC2)sc2c1CCCCC2` was 8.26 µM (active); that for `CC(=O)Oc1ccc(C(=O)[C@H]2[C@H]3C(=O)N(c4ccc5ccccc5c4)C(=O)[C@H]3[C@@H]3C=CC=NN32)cc1` was 6.56 µM (active).

In the case of `Brc1ccccc1/C=N/Nc1ccc2ccccc2n1`, the Potency was 1.17 µM (active). The value for `Clc1ccccc1OCc1nnc(-c2ccccc2Br)o1` was 4.65 µM (active); that for `CNC(=O)c1ccc(-c2nc(-c3ccccc3)cs2)cc1` was 3.29 µM (active). Then `CCCSc1nnc(Nc2ccccc2C)s1`, with 5.85 µM (active). The value for `O=C(COc1ccc(Br)cc1Br)NC(=O)NC1CCCC1` was 5.21 µM (active); that for `CC1(C)C=Cc2cc3ccc(=O)oc3cc2O1` was 13.1 µM (active).
